# PubChem BioAssay AID686979 (National Center for Advancing Translational Sciences (NCATS), 2013)
# Screen size: about 420,000 compounds; about 50,000 (12%) were called active. About 26% were inconclusive and are not listed. This is one part of a sample in which actives are shown more often than they occur. A number with no mark means an inactive call. Calls come from the whole dose curve; as a rule, active = well fitted inhibition curve with a large enough effect; inconclusive = small, poorly fitted or top-dose-only effect; inactive = flat fitted curve, though single readings scatter.
# Assay: qHTS for Inhibitors of human tyrosyl-DNA phosphodiesterase 1 (TDP1): qHTS in cells in presence of CPT; note: nearly all actives have a fitted effect of over 55% in size
# Conditions: chicken DT40 Tdp1-/-;hTDP1 cells + 20 nM CPT, ATP luminescence, 48 h; series mostly up to 46.2 µM; activity change, negative = growth inhibition: at the top concentration
# Summary of the method: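 Chicken DT40 Tdp1-/- cells stably complemented with human TDP1 were seeded at 400 cells/well in medium containing 20 nM camptothecin, exposed to pin-transferred compounds, and grown at 37 °C for at least 48 hr. Viability was read as ATP luminescence.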
# % is set by controls: 0 for no effect and ±100 for the full control effect; potency is the fitted concentration of half-maximal effect.
SMILES,"activity change, negative = growth inhibition",Potency
CCOc1cccc(-c2nn3c(-c4ccccn4)nnc3s2)c1,-21.1%,–
O=C(NCCCN1CCN(C2CCCCC2)CC1)Nc1ccccc1C(F)(F)F,6.84%,–
CCN(CC)S(=O)(=O)c1ccc(N2CCOCC2)c(C(=O)O)c1,0.809%,–
COCCSc1nnc(NC(=O)c2cc(OC)c(OC)cc2[N+](=O)[O-])s1,-7.44%,–
O=C(Nc1ccc([N+](=O)[O-])cc1)c1cnn2c1NC(=C1CC1)C=C2C(F)F,0.0748%,–
COc1ccccc1C1/C(=C(/O)c2ccc(C)cc2)C(=O)C(=O)N1Cc1ccco1 (stereo not drawn),11.9%,–
COc1ccc(CCNC(=O)CCC(=O)NC2CCCCC2)cc1OC,-17.8%,–
O=C(COC(=O)c1ccc(F)cc1)NCC1COc2ccccc2O1 (stereo not drawn),-12.5%,–
CCCCCCc1cc2cc(-c3nnc(-c4ccccc4)o3)c(=O)oc2cc1O,–,14.6 µM (active)
CCn1c(SCC(=O)NC2CC2)nnc1-c1ccncc1,2.34%,–
CN=C(NC#N)NCCSCc1nc[nH]c1C,–,inactive
COc1ccccc1CNCc1ccc(C(=O)O)s1,-5.35%,–
CCOC(=O)C(C(=O)c1ccccc1)C(c1ccccc1)c1nccc2ccccc12 (stereo not drawn),–,20.6 µM (active)
C=C(C)COc1ccc(-c2n[nH]c(C)c2-c2ccccc2)c(O)c1,–,14.6 µM (active)
CCCCCCCCCCCCCCCCO,-5.61%,–
COc1ccccc1-c1ccc(C(=O)N(C)C(C)c2ccon2)c(N2CCN(c3ccccc3F)CC2)n1 (stereo not drawn),15.9% [at 9.04 µM],–
O=S(=O)(NCc1ccccc1Br)c1ccccc1Br,-15.5%,–
O=C(CCc1ccccc1)NNC(=O)COc1ccc(Cl)cc1,7.55%,–
COC(=O)c1sc(=S)n(-c2ccc(Cl)cc2)c1C,-11.9%,–
Cc1c(C)n2c(SCC(=O)N3CCCC3)nnc2[nH]c1=O,-2.74%,–
CCCCN1C(=O)CCC(C(=O)O)C1c1ccc(OC)cc1 (stereo not drawn),-25.7%,–
Cc1ccc(CNC(=O)c2c(-c3ccccc3)noc2C)cc1,8.05%,–
O=C(O)C1=NN(c2c(F)c(F)cc(F)c2F)C(=O)CC1,5.08%,–

SMILES,"activity change, negative = growth inhibition",Potency
COc1cccc(/C=C/C(=O)OCC(=O)N2CCCc3ccccc32)c1,10.1%,–
Clc1ccc(-c2nnc(-c3ccccc3)nc2N2CCSCC2)cc1,–,16.4 µM (active)
O=C(CCN1C(=O)[C@@H]2Cc3ccccc3CN2C1=O)NCCc1ccccc1,-0.504%,–
COc1cc(SC)ccc1C(=O)NNC(=O)C1COc2ccccc2O1 (stereo not drawn),4.8%,–
O=C(c1ccccc1Cl)N(Cc1ccccc1F)N1C(=O)CCCC1=O,1.6%,–
CC(=O)c1c(C)[nH]c(C(=O)OCC(=O)Nc2sc3c(c2C#N)CCCC3)c1C,–,16.4 µM (active)
COC(=O)c1ccccc1SC1CC(=O)N(c2cccc(C)c2)C1=O (stereo not drawn),–,9.2 µM (active)
C/C(CC(=O)Nc1ccc(N(C)C)cc1)=N\NC(=O)c1ccccc1F,-17.5%,–
C=CC1=C(C(=O)O)N2C(=O)[C@@H](NC(=O)/C(=N/OCC(=O)O)c3csc(N)n3)[C@H]2SC1,-3.01%,–
CCCN(C(=O)CSc1nnc(N)s1)c1c(N)n(Cc2ccccc2)c(=O)[nH]c1=O,9.05%,–
COc1cccc(-c2cnc(C(O)c3ccccc3OC)[nH]2)c1 (stereo not drawn),-15.6%,–
Cc1ccc(-c2nn3c(=O)cc(CN4CCN(S(=O)(=O)c5ccc(Cl)cc5)CC4)nc3s2)cc1,-12.6%,–
O=C(CN1CCOCC1)Nc1cc(Cl)ccc1Cl,0.338%,–
Cc1ccc(CNS(=O)(=O)CCNC(=O)c2ccccc2)cc1,4.69%,–
COc1ccc(CCNC(=O)CCCCCNC(=O)N2CCn3c2nc2ccccc23)cc1OC,-9.27%,–
Cn1c2ccccc2n2c(=O)c(=O)n(CC(=O)c3ccc(F)cc3)nc12,-14.7%,–
CCOC(=O)c1ccccc1NC(=O)c1sc2nc(-c3ccc(F)cc3)cn2c1C,20%,–
CCOc1ccc(OCC)c(NS(=O)(=O)c2ccc3[nH]c(=O)ccc3c2)c1,-20.2%,–
CCCCNC(=O)OC1CC2CC1[C@H]1CCCCN1C2=O (stereo partly drawn),3.61%,–
O=C(NC1CCCC1)C(c1ccccn1)N(C(=O)c1csnn1)C1CCCC1 (stereo not drawn),-23%,–
CCC1(CC)Cc2ccccc2-c2nc3ccccc3c(=O)n21,–,18.4 µM (active)
CCN(CC(=O)NCc1cccs1)C(=O)c1cccc(S(=O)(=O)Nc2ccccc2OC)c1,-1.36%,–
COC(=O)Cn1cc(/C=C/[N+](=O)[O-])c2ccccc21,–,10.3 µM (active)

SMILES,"activity change, negative = growth inhibition",Potency
COc1ccc(N2CCN(c3nc(-c4ccccc4F)nc4ccccc34)CC2)cc1,–,20.6 µM (active)
C=CCN1C(=O)C2(OCCCO2)c2cccc(Cl)c21,-7.94%,–
Cc1csc(NC(=O)c2ccc(C)s2)n1,-0.098%,–
C[C@@H]1CN([C@H](C)CO)C(=O)CCCn2nncc2CO[C@@H]1CN(C)S(=O)(=O)c1cccc(C#N)c1,-19.4%,–
CCC(C)[C@H](NC(=O)N1CCn2c1nc1ccccc12)C(=O)NCc1ccc(OC)cc1 (stereo partly drawn),–,20.6 µM (active)
Cc1ccc2c(Cl)c(C(=O)Nc3nn[nH]n3)sc2c1,-18.1%,–
Cc1cccc(N2CCN(c3ccc(C(=O)O)cc3NC(=O)c3ccccc3F)CC2C)c1 (stereo not drawn),–,23.1 µM (active)
Cc1ccc(NC(=O)C(C)OC(=O)C2CC3CCCC(C2)C3=O)cc1S(=O)(=O)N1CCOCC1 (stereo not drawn),5.1%,–
CC(C)c1ccc(OCC(O)CN2CCN(c3ccccn3)CC2)cc1 (stereo not drawn),–,25.9 µM (active)
COc1ccc(C(=O)NC2CCN(C(=S)Nc3ccccc3)CC2)cc1,-2.64%,–
C=Cn1c(C(=O)O)ccc1-c1ccc(OC)cc1,-3.64%,–
NCCCCC(C(=O)O)N(C(=O)OCc1ccccc1)C(=O)OCc1ccccc1 (stereo not drawn),-4.29%,–
CCN1C(=NCC(C)C)N[C@@H](CCc2ccccc2)[C@H](C(=O)NCC(C)C)[C@H]1C,–,13 µM (active)
C=CCOC(=O)C1=C[C@@H](c2ccccc2)C[C@@H](OCc2ccc(CO)cc2)O1,-18.7%,–
COc1ccc(-c2nn(-c3ccccc3)cc2/C=C\C(=O)Nc2ccc(C(=O)O)cc2)cc1,–,23.1 µM (active)
O=C(Nc1ccccc1)c1ccccc1Br,2.75%,–
COc1ccc(C(=O)NNC(=S)NC(=O)c2ccccc2[N+](=O)[O-])cc1,–,18.4 µM (active)
O=C(OCC(=O)N1CCN(C(=O)c2ccco2)CC1)c1c(Cl)cccc1Cl,-3.35%,–
Cc1ccc2c(c1)N(C(=O)CCC(=O)NCc1ccccc1F)CC(C)O2 (stereo not drawn),-28.3%,–
Cc1ccc(CNC(=O)COC(=O)C2CCC2)cc1,-1.47%,–
COc1ccc(CNC(=O)C(C)n2nc(C)c3c(C)n(-c4ccccc4)nc3c2=O)c(OC)c1 (stereo not drawn),–,16.4 µM (active)
NS(=O)(=O)c1ccc2nc(NC(=O)COc3ccccc3)sc2c1,-3.67%,–
